Screening results as filed in PubChem BioAssay.
RAM network inh = yeast RAM network inhibition | inhibition, % at 50 µM | hit rate 1.8% among 190,000 | S. cerevisiae dse1pr::URA3 reporter, 5-FOA growth OD615, 2 d; analog-sensitive cbk1-as2 kinase mutant strain;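 active means inhibition above a set limit, 3 SD over mean compound inhibition, cut at about 8.4% in these data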;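 further: 0% = DMSO-only wells with no growth and 100% = 10 µM 1-NA-PP1 full growth; inhibition rescues growth on 5-FOA so higher OD means more RAM inhibition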
CHOP inhibitor = inhibitors of CHOP induction in ER stress response; CHO-K1 CHOP-promoter luciferase, tunicamycin-induced, 15-18 h; inhibition, % at 10 µM; hit rate 3.8% among 220,000;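 active means compounds that reduced the stress-induced luciferase reporter signal by more than about 70% of percent inhibition, limit read from the data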;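 further: 0% = tunicamycin plus vehicle and 100% = wells without tunicamycin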
L major viab = reduces viability of Leishmania major promastigotes | hit rate 9% among 200,000 | inhibition, % at 10 µM | resazurin fluorescence viability; in the data active means inhibition above about 50%;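 further: promastigotes grown with compound for 44 hours at 28 °C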
WT yeast gro inh = growth inhibition of WT yeast, mitochondrial fusion screen; inhibition, % at 10 µM; mitochondrial fusion phenotypic screen, WT strain; hit rate 2.1% among 190,000; in the data active means inhibition above about 58%; tested in S. cerevisiae
The depositor's hits bear a star; nt = no result shown. An excerpt weighted towards active compounds, which were near 13% of everything screened.

SMILES	RAM network inh	CHOP inhibitor	L major viab	WT yeast gro inh
CCOC(=O)c1sc(NC(=O)Nc2ccccc2)cc1C	4	27	92*	41
CCOc1cc(CNc2ccc(N(C)C)cc2)cc(Br)c1OCC(=O)NC(C)(C)C	2	95*	101*	15
CCCCOCCCNc1ncnc2c1[nH]c1ccccc12	0	85*	80*	17
COc1ccccc1N1CCN(Cc2nc(-c3ccc(F)cc3)oc2C)CC1	0	56	16	28
CCOC(=O)c1c(-c2ccc(F)cc2)csc1NC(=O)C1CCCO1 (configuration not stated)	6	75*	5	40
Cc1ccc(/C=C/C(=O)Nc2nnc(C)s2)o1	0	38	55*	-14
O=C(CCSCc1cccc(Cl)c1)NCCc1ccc(Cl)cc1	4	38	-3	15
COC(=O)C1C(c2ccccc2)C(C(=O)OCc2ccco2)C1c1ccccc1 (configuration not stated)	8.5*	-31	7	76*
Cc1cc(NC(=O)CSc2nnc(N)s2)c([N+](=O)[O-])cc1C	1	-4	-5	-16
CC1(C(=O)OCC(=O)Nc2cccc(S(=O)(=O)NC3=NCCCCC3)c2)CC1(Cl)Cl (configuration not stated)	0	3	0	-12
CC(C)OCCCNCC(O)c1ccccc1 (configuration not stated)	1	11	0	3
CC(C)(C)CN1CCNC(=O)C1CC(=O)NCCN1CCCc2ccccc21 (configuration not stated)	0	13	0	3
COc1cc(C2C(Oc3ccccc3C)C(=O)N2Cc2ccc(F)cc2)cc(OC)c1OC (configuration not stated)	7	-11	99*	4
NC1=NC[C@@H](Cc2ccc(O)cc2)N1CCc1cc(C(F)(F)F)cc(C(F)(F)F)c1	nt	-2	nt	nt
CN1C(CC(=O)c2ccccc2)CCCC1CC(O)c1ccccc1 (configuration not stated)	-1	28	90*	-41
Cn1c(CN2CCCC2)nc2cc(NS(=O)(=O)c3ccccc3)ccc21	1	16	3	-20
Cc1ccc(C)c(NS(=O)(=O)c2cc(C(=O)N3CCCC3)ccc2Cl)c1	0	-5	12	-68
CC(C)CCNC(=O)c1cccc(S(=O)(=O)N2CCc3ccccc32)c1	1	6	5	11
CC(=O)O/N=C(/c1nonc1N)N1CCN(c2ccc([N+](=O)[O-])cc2Cl)CC1	2	39	-3	-13
CCOc1ccc(-n2c(=O)c3sccc3n(CC(=O)NCCc3ccc(OC)c(OC)c3)c2=O)cc1	0	-4	-3	-14
Cn1cccc1-c1cc(C(=O)N/N=C/c2cccc(O)c2)[nH]n1	2	1	1	-10
CCCC(=O)NC(=S)Nc1cccc(Cl)c1N1CCCCC1	8.7*	41	9	60*
Clc1ccc(-n2nnnc2-c2cnc(-c3ccncc3)nc2-c2cccs2)cc1	1	22	50	38
COc1cc(/C=N/NC(=O)c2cc(-c3ccco3)nc3ccccc23)cc(OC)c1O	nt	19	nt	nt
CC(C)NCC(O)Cn1c2c(c3ccccc31)CCc1c-2cnn1-c1ccccc1 (configuration not stated)	-1	54	100*	11
SMILES	RAM network inh	CHOP inhibitor	L major viab	WT yeast gro inh
Cc1nn(-c2ccccc2)c(N2CCCC2)c1/C=N/NC(=O)c1cc(-c2cccnc2)nc2ccccc12	2	19	29	0
O=C(Nc1cccc(-c2nc3cccnc3s2)c1)C1c2ccccc2Oc2ccccc21	8	69	-7	-6
COc1ccc(/C=N/NC(=O)CNC(=O)c2ccc(S(=O)(=O)N3CCOCC3)cc2)cc1OC	1	17	-8	-2
COCCNC(=O)c1cnn2c(C(F)F)cc(-c3ccc(C)cc3)nc12	6	11	19	-7
CN(C)S(=O)(=O)c1ccc(Cl)c(NC(=O)c2ccncc2)c1	0	1	-3	-9
CC1CCCCN1Cc1c(O)ccc2c(=O)c(-c3nc4ccccc4s3)c(N)oc12 (configuration not stated)	0	12	33	-3
Cc1sc2nc(CSc3cccc(C(F)(F)F)c3)[nH]c(=O)c2c1C	0	73*	-5	-14
COc1ccc(NS(=O)(=O)c2ccc(N3CCOCC3)c(NC(=O)C(C)C)c2)cc1	1	14	3	9
Cc1cccc2sc(NC(=O)C3CCCN(S(=O)(=O)c4cccc5nonc45)C3)nc12 (configuration not stated)	3	81*	0	14
O=C(NCCN1C(=O)S/C(=C\c2cccs2)C1=O)[C@H](Cc1ccccc1)N1C(=O)c2ccccc2C1=O	7	28	46	22
Cc1ccc(-n2cc(CNCCn3nc(C)cc3C)c(-c3ccc(F)cc3)n2)cc1	-1	67	63*	74
CC(C)(C)NS(=O)(=O)c1ccc(/C=C/C(=O)O)cc1	1	15	-3	1
CC(NC(=O)/C(C#N)=C/c1ccco1)c1ccccc1 (configuration not stated)	nt	-3	nt	nt
CC(C)C1Cc2c(sc3[nH]c(=S)n(Cc4ccccc4)c(=O)c23)CO1 (configuration not stated)	6	39	8	61*
Cc1cc(-c2nc(C)c(C(=O)NN)s2)no1	nt	-15	nt	nt
COc1cccc(C2=CC(c3cccc(OC)c3OC)n3nnnc3N2)c1 (configuration not stated)	2	nt	79*	9
O=C(Nc1nnc(-c2ccncc2)o1)C1CCCCC1	2	2	9	-10
CC(=O)Nc1cc2ccccc2oc1=O	0	9	-2	-1
COc1ccc(Cl)cc1N(CC(=O)Nc1ccc2c(c1)OCCO2)S(C)(=O)=O	4	28	6	1
O=C(Nc1ccc(Cl)cc1)Nc1nnc(-c2ccncc2)s1	6	87*	44	6
COc1cc(-c2cc(-c3ccc(O)cc3)nc(N)c2C#N)ccc1O	5	15	34	5
CN(C)c1nn(C(=O)Nc2cccc(C(F)(F)F)c2)cc1-c1ccccc1	1	90*	4	63*
O=C(NCC1OCCc2ccccc21)c1cc(COc2c(F)cccc2F)on1 (configuration not stated)	3	-16	2	12
COc1cc(/C=C2\SC(c3ccc(C)cc3)=NC2=O)cc(OC)c1O	3	58	57*	8
O=C(COc1ccc(Cl)cc1)NNC(=O)CSc1nncs1	2	7	-4	-33
Cc1cccc(N2CCN(C(=O)C3(S(=O)(=O)c4ccc(Cl)cc4)CC3)CC2)c1C	8.6*	37	52*	40
Cc1cc(C)cc(NC(=O)CSc2ccc(-c3ccco3)nn2)c1	7	27	51*	-10
CC(C)CCn1nc(C(=O)Nc2nc3c(s2)CCCC3)c2ccccc2c1=O	2	-18	65*	31
COc1ccc(NC(=S)N/N=C2/CCCc3c(C)cc(C)cc32)cc1	0	77*	-1	16
C=CCOc1c(Cl)cc(CNc2ccc(N(C)C)cc2)cc1OC	8.4*	-54	101*	54
